These results are taken from the supplement of paper PMC10849652.

The full data set covers some 7,900 targets. This sample favours those with a hit. About 0.6% of all pairs of compound and target were hits. Unmarked numbers belong to inactive results.

UniProt P08579, sequence (P08579 whole entry, looked up): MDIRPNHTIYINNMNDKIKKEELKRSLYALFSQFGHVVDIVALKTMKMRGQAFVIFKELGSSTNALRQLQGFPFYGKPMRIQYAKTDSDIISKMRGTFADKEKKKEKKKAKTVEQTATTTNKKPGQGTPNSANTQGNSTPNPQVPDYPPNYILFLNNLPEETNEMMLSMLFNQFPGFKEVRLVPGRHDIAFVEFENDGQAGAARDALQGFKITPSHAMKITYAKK
UniProt P50225, sequence (P50225 whole entry, looked up): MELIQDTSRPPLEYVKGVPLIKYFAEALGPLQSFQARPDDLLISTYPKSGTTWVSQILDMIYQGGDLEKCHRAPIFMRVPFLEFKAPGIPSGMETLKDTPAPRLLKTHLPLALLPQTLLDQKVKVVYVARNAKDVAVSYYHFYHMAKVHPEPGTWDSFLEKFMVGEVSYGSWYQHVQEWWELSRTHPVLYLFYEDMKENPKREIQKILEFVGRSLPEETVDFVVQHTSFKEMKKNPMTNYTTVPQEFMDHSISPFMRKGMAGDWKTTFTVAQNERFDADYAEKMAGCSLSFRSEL
UniProt Q16385, sequence (Q16385 whole entry, looked up): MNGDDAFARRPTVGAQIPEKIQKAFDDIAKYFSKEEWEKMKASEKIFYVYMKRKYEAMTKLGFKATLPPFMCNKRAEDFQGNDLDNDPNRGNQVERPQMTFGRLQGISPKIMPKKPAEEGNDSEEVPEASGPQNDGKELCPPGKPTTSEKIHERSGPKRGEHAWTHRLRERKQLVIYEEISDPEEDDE
UniProt Q9UBP0, sequence (Q9UBP0 whole entry, looked up): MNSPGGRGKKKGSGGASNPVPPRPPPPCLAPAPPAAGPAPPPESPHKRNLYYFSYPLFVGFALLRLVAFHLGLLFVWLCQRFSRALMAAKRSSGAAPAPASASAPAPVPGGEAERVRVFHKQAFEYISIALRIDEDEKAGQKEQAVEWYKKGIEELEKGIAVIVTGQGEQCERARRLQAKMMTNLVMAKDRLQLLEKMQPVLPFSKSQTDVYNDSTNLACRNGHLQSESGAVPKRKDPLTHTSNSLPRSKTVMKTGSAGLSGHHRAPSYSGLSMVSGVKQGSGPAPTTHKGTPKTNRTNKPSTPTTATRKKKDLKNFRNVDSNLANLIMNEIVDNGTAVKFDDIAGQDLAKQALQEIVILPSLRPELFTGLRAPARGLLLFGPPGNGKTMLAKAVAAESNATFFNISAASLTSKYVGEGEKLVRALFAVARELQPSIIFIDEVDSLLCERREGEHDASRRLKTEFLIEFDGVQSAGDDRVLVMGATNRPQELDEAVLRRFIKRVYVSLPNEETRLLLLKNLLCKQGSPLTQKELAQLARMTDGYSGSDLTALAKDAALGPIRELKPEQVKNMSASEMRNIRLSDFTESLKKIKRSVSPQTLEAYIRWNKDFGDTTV
UniProt Q96BW9, sequence (Q96BW9 whole entry, looked up): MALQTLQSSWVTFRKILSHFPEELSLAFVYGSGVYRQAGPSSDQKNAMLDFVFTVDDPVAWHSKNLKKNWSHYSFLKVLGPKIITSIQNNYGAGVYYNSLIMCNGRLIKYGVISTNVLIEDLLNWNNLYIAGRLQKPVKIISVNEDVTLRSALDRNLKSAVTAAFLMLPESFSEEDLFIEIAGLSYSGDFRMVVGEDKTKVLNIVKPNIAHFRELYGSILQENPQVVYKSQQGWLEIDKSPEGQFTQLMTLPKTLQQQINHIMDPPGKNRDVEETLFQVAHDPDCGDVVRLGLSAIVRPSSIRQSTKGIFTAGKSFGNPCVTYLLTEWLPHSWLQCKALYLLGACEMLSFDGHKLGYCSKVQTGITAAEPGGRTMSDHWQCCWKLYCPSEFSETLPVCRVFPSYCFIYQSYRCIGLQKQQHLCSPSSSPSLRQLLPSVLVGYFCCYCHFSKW
UniProt P12235, sequence (P12235 whole entry, looked up): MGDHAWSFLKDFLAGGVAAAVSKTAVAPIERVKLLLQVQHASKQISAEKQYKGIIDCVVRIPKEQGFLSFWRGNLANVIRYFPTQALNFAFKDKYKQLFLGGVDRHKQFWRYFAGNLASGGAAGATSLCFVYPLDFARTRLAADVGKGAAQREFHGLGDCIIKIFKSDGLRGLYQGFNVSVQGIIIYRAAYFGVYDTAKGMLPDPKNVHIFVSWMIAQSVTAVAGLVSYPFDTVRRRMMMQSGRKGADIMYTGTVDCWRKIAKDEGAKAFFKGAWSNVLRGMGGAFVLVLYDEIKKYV
UniProt P62072, sequence (P62072 whole entry, looked up): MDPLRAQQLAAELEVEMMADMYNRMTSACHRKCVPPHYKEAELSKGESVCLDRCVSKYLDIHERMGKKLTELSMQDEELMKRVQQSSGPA
UniProt P56962, sequence (P56962 whole entry, looked up): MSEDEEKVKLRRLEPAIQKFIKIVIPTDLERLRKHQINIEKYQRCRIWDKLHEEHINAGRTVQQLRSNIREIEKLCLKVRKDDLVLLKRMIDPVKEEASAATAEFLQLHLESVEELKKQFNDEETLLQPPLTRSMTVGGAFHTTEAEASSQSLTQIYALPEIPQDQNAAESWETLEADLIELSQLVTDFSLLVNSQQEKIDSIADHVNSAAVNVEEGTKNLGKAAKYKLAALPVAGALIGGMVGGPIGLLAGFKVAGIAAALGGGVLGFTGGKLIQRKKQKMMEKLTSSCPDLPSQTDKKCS
UniProt Q9NQZ5, sequence (Q9NQZ5 whole entry, looked up): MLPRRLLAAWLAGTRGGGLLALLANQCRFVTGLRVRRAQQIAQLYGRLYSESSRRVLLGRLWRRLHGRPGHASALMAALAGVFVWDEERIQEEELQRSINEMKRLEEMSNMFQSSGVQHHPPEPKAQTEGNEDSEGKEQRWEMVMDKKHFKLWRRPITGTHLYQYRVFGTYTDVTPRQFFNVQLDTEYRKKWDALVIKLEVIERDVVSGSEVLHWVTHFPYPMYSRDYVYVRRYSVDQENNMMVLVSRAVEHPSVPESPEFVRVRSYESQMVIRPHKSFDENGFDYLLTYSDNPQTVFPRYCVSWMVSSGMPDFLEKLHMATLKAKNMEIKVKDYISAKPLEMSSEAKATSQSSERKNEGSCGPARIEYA
UniProt Q6P1M0, sequence (Q6P1M0 whole entry, looked up): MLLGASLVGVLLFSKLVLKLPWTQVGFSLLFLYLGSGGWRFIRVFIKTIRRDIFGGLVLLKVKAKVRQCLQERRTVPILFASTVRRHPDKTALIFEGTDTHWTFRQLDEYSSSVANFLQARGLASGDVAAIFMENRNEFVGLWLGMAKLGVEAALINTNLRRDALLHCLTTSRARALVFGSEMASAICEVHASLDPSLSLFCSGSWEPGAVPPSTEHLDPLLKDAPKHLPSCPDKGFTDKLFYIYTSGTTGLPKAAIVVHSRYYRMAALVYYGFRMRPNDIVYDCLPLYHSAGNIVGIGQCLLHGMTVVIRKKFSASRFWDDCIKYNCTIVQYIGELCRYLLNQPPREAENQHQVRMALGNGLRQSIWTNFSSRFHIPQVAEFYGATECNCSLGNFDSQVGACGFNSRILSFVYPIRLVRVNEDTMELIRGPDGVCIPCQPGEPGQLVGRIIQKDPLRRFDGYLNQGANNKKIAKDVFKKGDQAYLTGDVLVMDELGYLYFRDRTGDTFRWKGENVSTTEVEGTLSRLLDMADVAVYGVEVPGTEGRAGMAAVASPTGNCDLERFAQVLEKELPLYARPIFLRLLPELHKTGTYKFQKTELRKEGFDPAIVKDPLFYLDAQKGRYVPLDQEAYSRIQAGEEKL
UniProt Q08170, sequence (Q08170 whole entry, looked up): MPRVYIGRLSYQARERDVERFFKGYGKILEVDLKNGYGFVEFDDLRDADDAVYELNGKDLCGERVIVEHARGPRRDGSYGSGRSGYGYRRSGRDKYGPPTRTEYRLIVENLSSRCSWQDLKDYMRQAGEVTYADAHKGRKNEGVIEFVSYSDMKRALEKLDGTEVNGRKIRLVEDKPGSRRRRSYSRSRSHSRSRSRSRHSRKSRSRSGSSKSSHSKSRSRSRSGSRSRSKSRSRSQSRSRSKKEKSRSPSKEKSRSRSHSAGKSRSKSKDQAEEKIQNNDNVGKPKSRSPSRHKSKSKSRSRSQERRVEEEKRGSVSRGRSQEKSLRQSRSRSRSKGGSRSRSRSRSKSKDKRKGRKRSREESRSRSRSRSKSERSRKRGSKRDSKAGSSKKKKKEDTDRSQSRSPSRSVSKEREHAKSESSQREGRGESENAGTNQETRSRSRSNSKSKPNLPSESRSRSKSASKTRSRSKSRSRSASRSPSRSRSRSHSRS
UniProt P20226, sequence (P20226 whole entry, looked up): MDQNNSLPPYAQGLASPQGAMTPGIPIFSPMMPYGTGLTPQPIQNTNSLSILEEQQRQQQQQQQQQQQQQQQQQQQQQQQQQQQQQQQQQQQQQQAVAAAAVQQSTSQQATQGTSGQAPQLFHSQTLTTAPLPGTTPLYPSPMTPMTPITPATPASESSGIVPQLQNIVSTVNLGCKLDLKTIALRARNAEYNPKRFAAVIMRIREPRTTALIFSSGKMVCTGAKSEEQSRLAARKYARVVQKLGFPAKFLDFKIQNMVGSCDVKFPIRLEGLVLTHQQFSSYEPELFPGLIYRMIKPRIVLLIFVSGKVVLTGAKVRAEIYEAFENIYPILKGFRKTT
UniProt P51687, sequence (P51687 whole entry, looked up): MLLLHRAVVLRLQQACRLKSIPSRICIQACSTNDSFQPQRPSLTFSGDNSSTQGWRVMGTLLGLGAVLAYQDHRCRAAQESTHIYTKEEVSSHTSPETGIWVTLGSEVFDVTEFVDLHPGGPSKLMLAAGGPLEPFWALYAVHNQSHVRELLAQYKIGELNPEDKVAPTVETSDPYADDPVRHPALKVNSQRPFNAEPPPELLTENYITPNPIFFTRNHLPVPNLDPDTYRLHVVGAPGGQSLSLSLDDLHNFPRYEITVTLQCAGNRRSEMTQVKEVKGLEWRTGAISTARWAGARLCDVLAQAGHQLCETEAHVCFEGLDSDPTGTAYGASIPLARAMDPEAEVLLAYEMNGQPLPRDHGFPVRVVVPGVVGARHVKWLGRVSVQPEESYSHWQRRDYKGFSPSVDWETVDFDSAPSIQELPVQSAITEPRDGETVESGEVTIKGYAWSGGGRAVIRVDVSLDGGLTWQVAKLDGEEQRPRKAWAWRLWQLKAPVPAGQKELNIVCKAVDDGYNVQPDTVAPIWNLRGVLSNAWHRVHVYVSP

Compound in this test: C1=CC=C(C=C1)[C@H](COC2=CC3=C(C=C2)NC(=O)N3)NC(=O)C4=CC=CN(C4=O)CC5=CC(=C(C=C5)F)F
Briefly: log2 fold change, soluble protein after heating vs DMSO (PISA); higher = thermal stabilisation; K562 cells, 10 uM, 30 min; active = over 0.2 and 3.5 SD of the protein, either way, in both replicates (recomputed). The method, boiled down:
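K562 cells at 2×10^6 cells/mL were treated for 30 min with 10 μM compound, and aliquots were heated for 3 min over 48°C-58°C before pooling. Extraction used PBS with 0.5% NP-40 at 4°C, and soluble protein was the supernatant after 21,000xg for 90 min, measured by TMTpro 16plex LC-MS/MS with channel sums equalised. Thermal stability values, relative to control samples and from duplicates, are log2 fold changes.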
For the target STX17 (UniProt P56962), the log2 fold change was 0.03. For TJP2 isoform 7 (UniProt Q9UDY2) the value was -0.03. Regarding SNX9 (UniProt Q9Y5X1), the log2 fold change is -0.051. Regarding SRC isoform 2 (UniProt P12931), the log2 fold change was 0.016.

As for SUOX (UniProt P51687), the log2 fold change was 0.01. For SSX2 (UniProt Q16385) the value was 0.008; for SRPRB (UniProt Q9Y5M8), -0.005; for TIMM10 (UniProt P62072), -0.013.

For THYN1 (UniProt Q9P016), the log2 fold change is -0.024. For TGFBI (UniProt Q15582) the value was -0.115. For the target SLC27A4 (UniProt Q6P1M0), the log2 fold change was -0.018.

For the target TBP (UniProt P20226), the log2 fold change was 0.016.

In the case of SPAG9 isoform 4 (UniProt O60271), the log2 fold change is 0.15. For TAMM41 isoform 3 (UniProt Q96BW9) the value was -0.012.

As for THADA (UniProt Q6YHU6), the log2 fold change is -0.06. For ST6GAL1 (UniProt P15907) the value was 0.017; for TFAM (UniProt Q00059), 0.062. Regarding TARBP1 (UniProt Q13395), the log2 fold change was -0.058. For SPAST (UniProt Q9UBP0) the value was -0.057. For SLC27A2 (UniProt O14975) the value was 0.038; for TEX30 (UniProt Q5JUR7), -0.162; for STIM1 (UniProt Q13586), -0.051. For SNRPB2 (UniProt P08579) the value was 0.083; for SRSF4 (UniProt Q08170), 0.09; for SPCS2 (UniProt Q15005), -0.011. Regarding SMG1 (UniProt Q96Q15), the log2 fold change was -0.104. With SREK1 isoform 2 (UniProt Q8WXA9), the log2 fold change is 0.05. For SYNE2 isoform 2 (UniProt Q8WXH0) the value was 0.064; for SULT1A1 (UniProt P50225), -0.083.

SSRP1 (UniProt Q08945): the log2 fold change was -0.027. For SLC4A2 (UniProt P04920) the value was -0.042. Consider SRSF7 (UniProt Q16629), for which the log2 fold change was 0.136.

Turning to STARD7 (UniProt Q9NQZ5), the log2 fold change was -0.018. For STXBP5 (UniProt Q5T5C0) the value was -0.011; for SLC25A4 (UniProt P12235), -0.001; for STARD3NL (UniProt O95772), 0.027. Regarding SSB (UniProt P05455), the log2 fold change is -0.02.
